# Assay results published in PubChem BioAssay (NCATS).
# “And” between values parts separate entries of the source, which are not always exact repeats. Equal values may be shown once. Inconclusive results are not listed. Entries that show only a call come without a potency. Values without a mark were called inactive. The source made the active and inactive calls. Calls follow the shape of the dose curve; as a rule, active = well fitted curve in the direction sought with a large enough effect; inconclusive = small, poorly fitted or top-dose-only effect, or another doubt; inactive = no such curve, though single readings can be large; an effect the other way counts as inactive or inconclusive.
# Key:
# [1] = test system: TAB109; test: qHTS profiling for inhibitors of Plasmodium falciparum proliferation (AID 504749); also: nearly all actives have a fitted effect of over 60% in size; conditions: P. falciparum in erythrocytes, SYBR Green DNA, 72 h; series mostly up to 28.7 µM
# Outline: (§1)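 Three-day growth assay of blood-stage parasites in erythrocytes (0.3% parasitemia, 2.5% hematocrit) at 37 C, 5% CO2, quantified by SYBR Green DNA staining after overnight detergent lysis.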
# [2] = test system: TAB113; test: as above; conditions: P. falciparum in erythrocytes, SYBR Green DNA, 72 h; series mostly up to 28.7 µM
# Outline: as §1
# [3] = test system: TAB165; test: as above; conditions: P. falciparum in erythrocytes, SYBR Green DNA, 72 h; series mostly up to 28.7 µM
# Outline: as §1
# [4] = test system: CRL-7250; test: Cytotoxic Profiling of Annotated Libraries Using Quantitative High-Throughput Screening (AID 1296008); conditions: Five cell lines viability, CellTiter-Glo ATP luminescence, 48-72 h; max response: active compounds read low; also: nearly all actives have a fitted effect of over 60% in size
# Outline: (§2)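 Cytotoxicity was measured as CellTiter-Glo ATP luminescence, read after 10 min at room temperature. Compound treatment of the cells lasted 48 or 72 hr at 37 degrees Celsius in a qHTS format.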
# [5] = test system: HEK293; test: as above; conditions: Five cell lines viability, CellTiter-Glo ATP luminescence, 48-72 h; max response: active compounds read low
# Outline: as §2
# [6] = test system: HaCat; test: as above; conditions: Five cell lines viability, CellTiter-Glo ATP luminescence, 48-72 h; max response: active compounds read low
# Outline: as §2
# [7] = test system: KB-3-1; test: as above; conditions: Five cell lines viability, CellTiter-Glo ATP luminescence, 48-72 h; max response: active compounds read low
# Outline: as §2
# [8] = test system: NIH3T3; test: as above; conditions: Five cell lines viability, CellTiter-Glo ATP luminescence, 48-72 h; max response: active compounds read low
# Outline: as §2
# [9] = test system: HACAT; test: qHTS assay to identify novel small-molecules to repurpose for Merkel cell carcinoma treatment (AID 1296009); conditions: MCC and control cell lines, CellTiter-Glo viability, 72 h; at 44.8 µM (top of the series) unless noted; also: nearly all actives have a fitted effect of over 60% in size
# Outline: (§3)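 After compound transfer in DMSO, plates were kept 72 hr at 37 degree celsius. Luminescent ATP signal from CellTiter-Glo served as viability measure, normalized against DMSO and no-cell controls.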
# [10] = test system: HEK293T; test: as above; conditions: MCC and control cell lines, CellTiter-Glo viability, 72 h; at 44.8 µM (top of the series) unless noted
# Outline: as §3
# [11] = test system: MCC-13; test: as above; conditions: MCC and control cell lines, CellTiter-Glo viability, 72 h; series mostly up to 46 µM
# Outline: as §3
# [12] = test system: MCC-26; test: as above; conditions: MCC and control cell lines, CellTiter-Glo viability, 72 h; series mostly up to 46 µM
# Outline: as §3
# [13] = test system: MKL-1; test: as above; conditions: MCC and control cell lines, CellTiter-Glo viability, 72 h; series mostly up to 46 µM
# Outline: as §3
# [14] = test system: MKL-2; test: as above; conditions: MCC and control cell lines, CellTiter-Glo viability, 72 h; series mostly up to 46 µM
# Outline: as §3
# [15] = test system: UISO; test: as above; conditions: MCC and control cell lines, CellTiter-Glo viability, 72 h; series mostly up to 46 µM
# Outline: as §3
# [16] = test system: WaGa; test: as above; conditions: MCC and control cell lines, CellTiter-Glo viability, 72 h; series mostly up to 46 µM
# Outline: as §3
# [17] = test system: C33A; test: Primary qHTS to identify gynecologic anti-cancer compounds using libraries of approved drugs and bioactive compounds (AID 1345084); conditions: Gynecologic cancer cell panel viability, ATPlite luminescence, 48 h; series mostly up to 57.5 µM; also: nearly all actives have a fitted effect of over 55% in size
# Outline: (§4)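 48 h compound exposure at 37 C, 5% CO2; five-point qHTS. ATPlite luminescence readout of cell ATP.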
# [18] = test system: CAOV3; test: as above; conditions: Gynecologic cancer cell panel viability, ATPlite luminescence, 48 h; series mostly up to 57.5 µM
# Outline: as §4
# [19] = test system: W2; test: qHTS profiling for inhibitors of Plasmodium falciparum proliferation (AID 504749); also: nearly all actives have a fitted effect of over 60% in size; conditions: P. falciparum in erythrocytes, SYBR Green DNA, 72 h; series mostly up to 28.7 µM
# Outline: as §1
# [20] = test system: NIH3T3; test: qHTS assay to identify novel small-molecules to repurpose for Merkel cell carcinoma treatment (AID 1296009); conditions: MCC and control cell lines, CellTiter-Glo viability, 72 h; at 44.8 µM (top of the series) unless noted; also: nearly all actives have a fitted effect of over 60% in size
# Outline: as §3
# Potency is read from the fitted curve at half-maximal effect.
smiles,measurement,setting,value
O=C(O)COc1nn(Cc2ccccc2)c2ccccc12,Potency,[1],inactive
same,Potency,[2],inactive
same,Potency,[3],inactive
same,max response,[4],-2.07%
same,outcome,[5],inactive
same,outcome,[6],inactive
same,max response,[7],-3.25%
same,max response,[8],2.16%
same,outcome,[9],inactive
same,outcome,[10],inactive
same,Potency,[11],inactive
same,Potency,[12],inactive
same,Potency,[13],inactive
same,Potency,[14],inactive
same,Potency,[15],inactive
same,Potency,[16],inactive
same,Potency,[17],inactive
same,Potency,[18],inactive
CN(C)CCCO[C@@H]1[C@H]2OC(C)(C)O[C@H]2O[C@@H]1C(O)CO (some centres not stated),max response,[4],-6.03%
same,outcome,[5],inactive
same,outcome,[6],inactive
same,max response,[7],3.47%
same,max response,[8],-0.499%
same,outcome,[9],inactive
same,outcome,[10],inactive
same,Potency,[11],inactive
same,Potency,[12],inactive
same,Potency,[13],inactive
same,Potency,[14],inactive
same,Potency,[15],inactive
same,Potency,[16],inactive
same,Potency,[17],inactive
same,Potency,[18],inactive
CCN(CC)CCNC(C(=O)OCCC(C)C)c1ccccc1 (configuration not stated),Potency,[3],10 µM (active)
same,Potency,[19],4.78 µM (active)
same,max response,[4],1.18%
same,outcome,[5],inactive
same,outcome,[6],inactive
same,max response,[7],11.9%
same,outcome,[8],inactive
same,outcome,[9],inactive
same,outcome,[10],inactive
same,Potency,[11],inactive
same,Potency,[12],inactive
same,Potency,[13],inactive
same,Potency,[14],inactive
same,outcome,[20],inactive
same,Potency,[15],inactive
same,Potency,[16],inactive
same,Potency,[17],inactive
O=S(=O)(O)c1cc(I)c(O)c2ncccc12,Potency,[1],inactive
same,Potency,[2],inactive
same,Potency,[3],inactive
same,Potency,[19],inactive
same,max response,[4],1.34%
same,outcome,[5],inactive
same,outcome,[6],inactive
same,max response,[7],-3.56%
same,max response,[8],-0.492%
same,outcome,[9],inactive
same,outcome,[10],inactive
same,Potency,[11],inactive
same,Potency,[12],inactive
same,Potency,[13],inactive
same,Potency,[14],inactive
same,Potency,[15],inactive
same,Potency,[16],inactive
same,Potency,[17],inactive
same,Potency,[18],inactive
CCCCCCCCCCCCOS(=O)(=O)O,Potency,[1],inactive
same,Potency,[2],inactive
same,Potency,[3],inactive
same,Potency,[19],inactive
same,outcome,[4],inactive
same,outcome,[5],inactive
same,outcome,[6],inactive
same,max response,[7],16.2%
same,outcome,[8],inactive
same,outcome,[9],inactive
same,outcome,[10],inactive
same,Potency,[11],inactive
same,Potency,[12],inactive
same,Potency,[13],inactive
same,Potency,[14],inactive
same,outcome,[20],inactive
same,Potency,[15],inactive
same,Potency,[16],inactive
same,Potency,[17],inactive
same,Potency,[18],inactive
C=CCn1c(=O)n([C@@H]2O[C@H](CO)[C@@H](O)[C@H]2O)c2nc(N)[nH]c(=O)c21,max response,[4],-6.63%
same,outcome,[5],inactive
same,outcome,[6],inactive
same,max response,[7],17%
same,max response,[8],4.38%
same,outcome,[9],inactive
same,outcome,[10],inactive
same,Potency,[11],inactive
same,Potency,[12],inactive
same,Potency,[13],inactive
same,Potency,[14],inactive
same,Potency,[15],inactive
same,Potency,[16],inactive
same,Potency,[17],inactive
same,Potency,[18],inactive
CC1(C)S[C@@H]2[C@H](NC(=O)Cc3ccccc3)C(=O)N2[C@H]1C(=O)O (tested in a mixture with another compound),outcome,[4],inactive
same,outcome,[5],inactive
same,max response,[6],-1.15%
same,max response,[7],9.18%
same,outcome,[8],inactive
same,outcome,[10],inactive
same,Potency,[11],inactive
same,Potency,[12],inactive
same,Potency,[13],inactive
same,Potency,[14],inactive
same,outcome,[20],inactive
same,Potency,[15],inactive
same,Potency,[16],inactive
same,Potency,[17],inactive
NC(=O)c1ncn([C@@H]2O[C@H](CO)[C@@H](O)[C@H]2O)c1N,max response,[4],-9.1%
same,max response,[5],-5.61%
same,max response,[6],-15%
same,max response,[7],12%
same,max response,[8],-10.7%
same,Potency,[11],inactive
same,Potency,[12],inactive
same,Potency,[13],inactive
same,Potency,[14],inactive
same,Potency,[15],inactive
same,Potency,[16],inactive
same,Potency,[17],inactive
same,Potency,[18],inactive
NS(=O)(=O)c1cc2c(cc1Cl)NC(CSCc1ccccc1)=NS2(=O)=O,Potency,[1],inactive
same,Potency,[2],inactive
same,Potency,[3],inactive
same,Potency,[19],inactive
same,max response,[4],-1.78%
same,outcome,[5],inactive
same,max response,[6],-9.13%
same,max response,[7],1.03%
same,outcome,[8],inactive
same,outcome,[10],inactive
same,Potency,[11],inactive
same,Potency,[12],inactive
same,Potency,[13],inactive
same,Potency,[14],inactive
same,outcome,[20],inactive
same,Potency,[15],inactive
same,Potency,[16],inactive
same,Potency,[17],inactive
O=C1NS(=O)(=O)c2ccccc21,Potency,[1],inactive
same,Potency,[2],inactive
same,Potency,[3],inactive
same,Potency,[19],inactive
same,max response,[4],-9.05%
same,outcome,[5],inactive
same,outcome,[6],inactive
same,max response,[7],20.6%
same,max response,[8],-6%
same,outcome,[9],inactive
same,outcome,[10],inactive
same,Potency,[11],inactive
same,Potency,[12],inactive
same,Potency,[13],inactive
same,Potency,[14],inactive
same,Potency,[15],inactive
same,Potency,[16],inactive
same,Potency,[17],inactive
CCn1cc(C(=O)O)c(=O)c2cnc(N3CCNCC3)nc21,Potency,[1],inactive
same,Potency,[2],inactive
same,Potency,[3],inactive
same,Potency,[19],inactive
same,max response,[4],-6.3%
same,outcome,[5],inactive
same,max response,[6],-4.47%
same,max response,[7],-0.342%
same,outcome,[8],inactive
same,outcome,[10],inactive
same,Potency,[11],inactive
same,Potency,[12],inactive
same,Potency,[13],inactive
same,Potency,[14],inactive
same,outcome,[20],inactive
same,Potency,[15],inactive
same,Potency,[16],inactive
same,Potency,[17],inactive
same,Potency,[18],inactive
CC(C)(C)C(=O)NCCCC(=O)O,Potency,[1],inactive
same,Potency,[2],inactive
same,Potency,[3],inactive
same,Potency,[19],inactive
same,max response,[4],-4.98%
same,outcome,[5],inactive
same,max response,[6],4.53%
same,max response,[7],-0.595%
same,outcome,[8],inactive
same,outcome,[10],inactive
same,Potency,[11],inactive
same,Potency,[12],inactive
same,Potency,[13],inactive
same,Potency,[14],inactive
same,outcome,[20],inactive
same,Potency,[15],inactive
same,Potency,[16],inactive
same,Potency,[17],inactive
same,Potency,[18],inactive
CCN(CC)CCOC(=O)C1(C2CCCCC2)CCCCC1,outcome,[4],inactive
same,max response,[5],-0.793%
same,outcome,[6],inactive
same,max response,[7],-11.2%
same,max response,[8],1.01%
same,outcome,[9],inactive
same,Potency,[11],inactive
same,Potency,[12],inactive
same,Potency,[13],inactive
same,Potency,[14],inactive
same,Potency,[15],inactive
same,Potency,[16],inactive
same,Potency,[17],inactive
same,Potency,[18],inactive
CC[N+](CC)(CC)CCOc1ccc(/C=C/c2ccccc2)cc1,Potency,[4],1.06 µM (active)
same,Potency,[5],4.73 µM (active)
same,Potency,[6],8.41 µM (active)
same,max response,[7],-18.6% and -29.7%
same,max response,[8],-21.5%
same,Potency,[11],inactive
same,Potency,[12],inactive
same,Potency,[13],2.99 µM (active)
same,Potency,[14],1.68 µM (active)
same,Potency,[15],1.19 µM (active)
same,Potency,[16],1.88 µM (active)
same,Potency,[17],14.1 µM (active)
same,Potency,[18],10 µM (active)
